Reference: the supplement of paper PMC4709259
Structures can show the parent of a compound that is named as a salt. ± gives the standard deviation.

What was measured:
Jurkat [1] = assay: mean cell size (FSC-A) relative to DMSO control (fraction of control); higher = larger cells; details: 48 h
How it was run: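 Jurkat cells at 600 cells/µl were incubated for 1 h and then treated for 48h with the Enzo Screen-Well FDA Approved Drug Library v2.0 at 25µM, with DMSO at 0.9% (v/v) final. Compounds that reduced counts below 20% of controls were retested in 10-fold dilutions down to 25nM. Cell count and mean cell size, taken as forward scatter area, were measured by flow cytometry relative to solvent-only controls. Each plate carried 6-12 controls, and values are means of 3 biological replicates.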

Jurkat [2] = assay: cell count relative to DMSO control (fraction of control); higher = more cells (less growth inhibition); details: 48 h

O=C1N=C(O)CN1N=Cc1ccc(-c2ccc([N+](=O)[O-])cc2)o1 [Dantrolene·Na] (concentration: 25 µM)
mean cell size (Jurkat [1]): 1 ± 0.021 | cell count (Jurkat [2]): 0.837 ± 0.068

CN(C)CCC(c1ccc(Cl)cc1)c1ccccn1 (stereo unspecified) [Chlorpheniramine Maleate] (concentration: 25 µM)
mean cell size (Jurkat [1]): 0.961 ± 0.02 | cell count (Jurkat [2]): 0.917 ± 0.11

CN(C)c1cc(NC(=O)CNC(C)(C)C)c(O)c2c1C[C@H]1C[C@H]3[C@H](N(C)C)C(=O)C(C(N)=O)=C(O)[C@@]3(O)C(=O)C1=C2O [Tigecycline] (concentration: 25 µM)
mean cell size (Jurkat [1]): 1.01 ± 0.051 | cell count (Jurkat [2]): 0.784 ± 0.06

CO/N=C(\C(=O)N[C@@H]1C(=O)N2C(C(=O)O)=C(COC(N)=O)CS[C@H]12)c1ccco1 [Cefuroxime·Na] (concentration: 25 µM)
mean cell size (Jurkat [1]): 0.994 ± 0.028 | cell count (Jurkat [2]): 0.945 ± 0.051

CN(C)CCOC(c1ccccc1)c1ccccc1.Cn1c(=O)c2[nH]c(Cl)nc2n(C)c1=O [Dimenhydrinate] (concentration: 25 µM)
mean cell size (Jurkat [1]): 1.05 ± 0.051 | cell count (Jurkat [2]): 0.558 ± 0.15

Nc1ncn([C@@H]2O[C@H](CO)[C@@H](O)[C@H]2O)c(=O)n1 [Azacitidine] (concentration: 25 µM)
mean cell size (Jurkat [1]): 0.9766 ± 0.0047 | cell count (Jurkat [2]): 0.668 ± 0.11

CCCc1nn(C)c2c(=O)[nH]c(-c3cc(S(=O)(=O)N4CCN(C)CC4)ccc3OCC)nc12 [Sildenafil Citrate] (concentration: 25 µM)
mean cell size (Jurkat [1]): 1.02 ± 0.055 | cell count (Jurkat [2]): 0.719 ± 0.22

Nc1nc(F)nc2c1ncn2[C@@H]1O[C@H](COP(=O)(O)O)[C@@H](O)[C@@H]1O [Fludarabine Phosphate] (concentration: 2.5 µM)
mean cell size (Jurkat [1]): 1.327 ± 0.0094 | cell count (Jurkat [2]): 0.378 ± 0.024
